Screening data: PubChem BioAssay, National Center for Advancing Translational Sciences (NCATS)
Luc counter = blocks Kinase-Glo luciferase, a counter-screen artifact | Potency, µM (highest dose often 38.3 µM), without a hit: at the highest dose activity change, negative = inhibition, actives largely listed as inhibitors | Q27757 | Kinase-Glo luciferase, ATP luminescence, 8 min | 0.28% of 200,000 active; note: % is set by controls: 0 for no effect and ±100 for the full control effect; nearly all actives have a fitted effect of over 60% in size
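Inhibition of Kinase-Glo luciferase light generation was assessed at 10 uM ATP in pH 7.2 imidazole buffer, with luminescence measured after eight minutes at ambient temperature.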
FLuc modulator = counter-screen for miR-21 project: firefly luciferase inhibitors or activators; Potency, µM (series often up to 57.5 µM), inactives show at the highest dose activity change, negative = inhibition, most hits filed as inhibitors; 6.9% of 360,000 active; purified FLuc, Km substrates, luminescence inhibition;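 note: plate controls were vehicle for no effect and reference inhibitor for full effect; nearly all actives have a fitted effect of over 55% in size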
Target sequence (P08659 whole entry, looked up): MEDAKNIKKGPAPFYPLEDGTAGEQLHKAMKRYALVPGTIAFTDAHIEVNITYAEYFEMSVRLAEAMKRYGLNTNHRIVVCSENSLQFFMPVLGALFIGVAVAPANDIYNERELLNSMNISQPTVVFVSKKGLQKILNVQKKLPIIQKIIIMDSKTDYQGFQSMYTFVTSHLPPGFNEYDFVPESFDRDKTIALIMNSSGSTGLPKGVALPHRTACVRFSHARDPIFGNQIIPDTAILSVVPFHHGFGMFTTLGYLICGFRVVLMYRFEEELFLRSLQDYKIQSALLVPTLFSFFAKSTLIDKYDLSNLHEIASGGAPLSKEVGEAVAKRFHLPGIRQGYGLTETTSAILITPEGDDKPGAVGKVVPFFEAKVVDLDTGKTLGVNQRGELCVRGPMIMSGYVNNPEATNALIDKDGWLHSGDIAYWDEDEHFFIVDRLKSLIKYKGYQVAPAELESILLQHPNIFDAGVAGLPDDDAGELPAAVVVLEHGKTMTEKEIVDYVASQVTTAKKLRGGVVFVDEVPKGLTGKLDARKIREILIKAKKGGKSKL
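Purified P. pyralis luciferase, 10 nM final, with Km-level 10 uM D-luciferin and 10 uM ATP in 50 mM Tris acetate pH 7.5, 10 mM Mg acetate, 0.01% Tween-20, 0.05% BSA; 6-point qHTS titration about 60 µM downward; luminescence read.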
ELG1 genotoxic = genotoxicity induction in ELG1-luciferase HEK293T cells. HEK293T ELG1-luciferase reporter, luminescence, 16 h. Potency, µM (titrated, usually from 46 µM), for inactives: top-dose activity change, positive = activation, most hits filed as activators. 1.3% of 330,000 active; note: % of control where 0% means no effect; nearly all actives have a fitted effect of over 60% in size
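DMSO vehicle served as control against compound-treated ELG1-luciferase HEK293T cells; exposure lasted 16 hr at 37 °C and 5% CO2, followed by ONE-Glo luminescence detection after 30 min.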
SMN2 splice enh = increases expression of the SMN2 splice variant. HEK293 SMN2-luciferase splicing reporter, luminescence, 30-36 h. Potency, µM (top dose mostly 46.1 µM), without a hit: at the top dose activity change, positive = activation, usual class: activators. 2.8% of 210,000 active; note: % of control where 0% means no effect; nearly all actives have a fitted effect of over 55% in size
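HEK293 cells carry an SMN2 […]–luciferase reporter in which exon 7 inclusion puts luciferase in frame. Cells were plated 10-12 h before compound addition, then incubated 30-36 h at 37C. ONE-Glo luminescence was read; sodium butyrate at 4.5 mM final served as control.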
Rab9 promoter act = Rab9 promoter activation; Huh7 Rab9 promoter-luciferase reporter, luminescence, 24 h; Potency, µM (top dose mostly 9.22 µM), inactives show at the top dose activation, negative = inhibition, usual class: activators; 2.8% of 320,000 active; AID 485297; note: % of control where 0% means no effect; nearly all actives have a fitted effect of over 60% in size
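Rab9 promoter-driven luciferase in stably transfected Huh7 cells; 1500 cells/well rested 2 h, exposed to compound in DMSO for 24 h at 37 °C, 5% CO2. Luminescence read 10 min after adding luciferase reagent at ambient temperature.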
NPC1 promoter act = activators of NPC1 promoter. 2.4% of 320,000 active. Huh7 NPC1 promoter luciferase reporter, 24 h. Potency, µM (doses to about 9.22 µM), without a hit: top-dose activation, most hits filed as activators; note: % of control where 0% means no effect; nearly all actives have a fitted effect of over 60% in size
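In 1536-well qHTS, Huh7 cells harboring an NPC1 promoter–luciferase construct received compound for 24 h; activation was quantified by luminescence following luciferase reagent addition.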
Starred values were filed as active, the others as inactive; ? = inconclusive; nt = no result shown; [ ] = remark or other dose. The list is not random: actives were taken first. Their share in the collection is about 7.5%. Calls come from the whole dose curve; as a rule, active = well fitted curve in the direction sought with a large enough effect; inconclusive = small, poorly fitted or top-dose-only effect, or another doubt; inactive = no such curve, though single readings can be large; an effect the other way counts as inactive or inconclusive. Potency is the fitted concentration of half-maximal effect.

SMILES	Luc counter	FLuc modulator	ELG1 genotoxic	SMN2 splice enh	Rab9 promoter act	NPC1 promoter act
Cc1ccc(Nc2c(-c3ccc(N4CCOCC4)cc3)nc3ncccn23)c(C)c1	-2%	19µM*	-2%	1%	-4%	0%
CCNC(=S)N/N=C/c1cccc(OCc2c(F)cccc2Cl)c1	-10%	17µM*	-4%	-53%	-7%	3%
CCN(CC)C(=O)COc1ccc(/C(C)=N/Nc2ncc(Cl)cc2Cl)cc1	nt	?	-6%	nt	4%	15%
CCOC(=O)c1[nH]c(C)c(C(=O)OCc2ccc(C)cc2)c1C	nt	1%	0%	nt	0%	-5%
CCOc1ccc(C(=O)NCC(=O)OCc2c(F)cccc2Cl)cc1	1%	?	0%	-1%	-1%	0%
CC(C(=O)Nc1ccc(S(=O)(=O)N2CCOCC2)cc1)N1C(=O)C2CC=CCC2C1=O (stereo not given)	3%	-1%	-2%	22%	0%	-4%
O=C(NC(=S)Nc1ccc(Br)cn1)c1cncc(Br)c1	6%	-5%	2%	12%	-3%	6%
COc1ccc(Nc2cc(C(=O)NC3CCCC3)c3ccccc3n2)c(OC)c1	nt	?	-1%	-24%	3%	-6%
COc1ccccc1C(=O)Nc1ccc(-c2nnn(CC(=O)N3CCN(C(=O)c4ccco4)CC3)n2)cc1	2%	17µM*	-11%	-36%	11%	-2%
COc1cc(C(=O)OC2CC[C@]3(C)C4CCC5[C@]6(O)CC(O)[C@]7(O)C(CN8CC(C)CCC8[C@]7(C)O)[C@]6(O)C[C@@]53O[C@]24O)cc(OC)c1OC (stereo not given in full)	-4%	nt	nt	-9%	nt	nt
Cc1ccnc(NC(=O)/C=C/c2ccccc2[N+](=O)[O-])c1	-29%	3.4µM*	2.6µM*	2.8µM*	0.56µM*	2µM*
O=C(/C=C/c1ccc(Cl)cc1Cl)N1CCc2ccccc21	-23%	0.6µM*	6.5µM*	2.5µM*	0.79µM*	1.6µM*
c1ccc(-c2nc3ccccc3[nH]2)nc1	7.9µM*	12µM*	?	3.2µM*	2.8µM*	4µM*
CCN(CC)S(=O)(=O)c1cccc(C(=O)N[C@H](C(=O)Nc2nc3ccc(F)cc3s2)C(C)C)c1	5%	?	9%	-20%	26%	15%
Nc1nc(-c2ccc(Cl)cc2)cn1N	3%	-8%	-2%	-1%	1%	-3%
O=C(O/N=C(\c1ccccc1)c1ccccn1)c1cccc2ccccc12	-3%	?	1%	25%	-1%	-5%
COC(=O)[C@@H](NC(=O)O[C@H]1C(=O)c2cc(OC)ccc2O[C@@H]1c1ccc(OC)c(Br)c1)C(C)C	0%	nt	nt	0%	nt	nt
Cc1cccc(N2CCN(C(=O)CN3C(=O)COc4ccc(S(=O)(=O)N5CCC(C)CC5)cc43)CC2C)c1 (stereo not given)	nt	-4%	nt	-3%	nt	nt
Cc1ccnc(NC(=S)NC(=O)/C=C/c2ccccc2)c1	-2%	-19%	11%	15%	?	?
Cc1ccc2cc(CCNC(=O)c3ccco3)c(=O)[nH]c2c1C	1%	4.3µM*	?	7.1µM*	1.4µM*	3.5µM*
Cc1cc(/C=C(\C#N)C(=O)NCc2ccco2)c(C)n1-c1cccnc1	nt	15µM*	?	nt	?	?
O=C(COC(=O)C12CC3CC(CC(O)(C3)C1)C2)Nc1ccc(Cl)cc1F	nt	7.6µM*	?	nt	1.3µM*	?
COc1ccccc1/C=N/NC(=O)c1cc2c(OC)c(OC)ccc2[nH]1	nt	13µM*	1%	nt	-2%	-9%
COc1ccc(/C=C/C(=O)C(C(N)=O)=C2SCCS2)cc1	-2%	9.5µM*	5%	-72%	20%	16%
Cc1ccc(CNc2cc(C)nc3nc(-c4cccc(C)c4)nn23)cc1	nt	12µM*	nt	nt	nt	nt
O=C(Nc1ccccc1)O/N=C/c1ccncc1	2%	?	7%	2%	5%	3%
COC(=O)c1ccc(C(NC(=O)OCc2ccccc2)/C(C)=C/[C@@H](C)C(=O)NCCO)cc1 (stereo not given in full)	-3%	nt	nt	7%	nt	nt
CCOc1ccc(C(=O)NCC(=O)OCC(=O)Nc2ccc(C)c(S(=O)(=O)N(C)C)c2)cc1	6%	4.8µM*	2%	1%	-3%	-3%
